A selection: hits, their analogues and other compounds. The true share with any hit is near 8.9%.
HPGD block: inhibitors of human 15-hydroxyprostaglandin dehydrogenase (HPGD). P15428. purified HPGD, NADH fluorescence kinetic, PGE2 substrate. Potency, µM, without a hit: top-dose activity change, negative = inhibition, actives largely listed as inhibitors. 4.3% of 150,000 active. AID 894; active means well fitted inhibition curve with a large enough effect, not every such curve was filed as active; inconclusive means small, poorly fitted or top-dose-only effect, or another doubt; inactive means no such curve, though single readings can be large or run the other way; further: potency means the concentration at half of the fitted maximal effect
Target sequence (P15428 whole entry, looked up): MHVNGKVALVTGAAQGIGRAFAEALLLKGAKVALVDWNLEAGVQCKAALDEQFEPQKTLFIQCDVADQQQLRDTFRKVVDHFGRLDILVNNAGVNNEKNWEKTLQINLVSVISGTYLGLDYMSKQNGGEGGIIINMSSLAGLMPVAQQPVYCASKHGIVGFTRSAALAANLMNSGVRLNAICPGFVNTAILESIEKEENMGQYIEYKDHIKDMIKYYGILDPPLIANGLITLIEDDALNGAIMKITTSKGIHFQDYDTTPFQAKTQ
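20 nM HPGD preincubated 15 min at room temperature with compound in 50 mM Tris-HCl pH 8, 0.01% Tween 20. Started with 1 mM NAD+ and 30 uM prostaglandin E2; NADH fluorescence (360/450 nm) read 5 times over 30-s intervals, last minus first.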
NPSR antagonist: blocks cAMP signaling of the human neuropeptide S receptor; Q6W5P4; CHO-NPSR cells, cAMP TR-FRET, antagonist mode; Potency, µM (top dose mostly 38.3 µM), for inactives: at the highest dose activity change, negative = inhibition, usual class: inhibitors; 1% of 220,000 active; further: potency means the concentration at half of the fitted maximal effect; nearly all actives have a fitted effect of over 50% in size
IMPase Li cell: IMPase inhibition in cells with lithium potentiation. CHO-M1 cells, IP1 TR-FRET (IP-One), carbachol + lithium. Potency, µM (top dose mostly 59.4 µM), for inactives: at the top dose activity, negative = IMPase inhibition, most hits filed as inhibitors. 0.35% of 210,000 active. AID 1457;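 further: IP1 builds up when IMPase is blocked and the TR-FRET signal falls; potency means the concentration at half of the fitted maximal effect; plate controls were basal vehicle for no effect and high inhibitor control for full effect; nearly all actives have a fitted effect of over 50% in size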
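Steps: plate 2000 CHO-M1 cells per well and culture 16–30 h; add compound and lithium; incubate 30 min, 37C; add d2-IP1 tracer and Eu cryptate anti-IP1 antibody in lysis buffer; read after 10 min at room temperature.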
12-hLO inh: inhibitors of human 12-lipoxygenase (ALOX12); 0.12% of 150,000 active; AID 1452; Potency, µM (top dose mostly 57.1 µM), for the others: at the top dose activity change, negative = inhibition, most hits filed as inhibitors; P18054; purified 12-hLO, xylenol orange hydroperoxide absorbance; further: potency means the concentration at half of the fitted maximal effect; nearly all actives have a fitted effect of over 55% in size
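Purified human 12hLO (150 nM final) was preincubated with compounds for 15 min at room temperature in 25 mM Hepes pH 7.0, 0.01% Triton X-100, then reacted with 40 uM arachidonic acid for 30 min. Hydroperoxide was detected with ferrous iron/xylenol orange.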
IMPase inh: IMPase inhibition in cells; P97697; CHO-M1 cells, IP1 accumulation, HTRF TR-FRET ratio; inhibition (IP1 accumulation), % at 46.1 µM; 120,000 tested, under 10 active; active means well fitted curve in the direction sought with a large enough effect in the signal ratio, not every such curve was filed as active; inconclusive means small, poorly fitted or top-dose-only effect, or a change in a side signal; inactive means no such curve, though single readings can be large or run the other way; the % refers to the signal ratio;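 further: cells stimulated with carbachol in lithium chloride buffer; plate controls were DMSO basal wells for no effect and reference inhibitor wells for full effect; higher means more IMPase inhibition seen as more IP1 and lower FRET ratio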
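In this qHTS, compounds (final up to 46 uM) act on CHO-M1 cells that are then activated through the M1 receptor with carbachol, in pH 7.4 buffer containing 50 mM LiCl, for 30 min. IP1 accumulation is quantified by the IP-One immunoassay.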
ALDH1A1 inh: inhibitors of human aldehyde dehydrogenase 1A1 | P00352 | Purified ALDH1A1, NADH fluorescence, propionaldehyde substrate | Potency, µM (highest dose often 75.3 µM), for the others: top-dose activity, negative = inhibition, actives largely listed as inhibitors | 7.3% of 220,000 active; active means well fitted inhibition curve with a large enough effect, not every such curve was filed as active; inconclusive means small, poorly fitted or top-dose-only effect, or another doubt; inactive means no such curve, though single readings can be large or run the other way;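 further: potency means the concentration at half of the fitted maximal effect; plate controls were no enzyme wells and a reference inhibitor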
* marks the source's active call; other numbers are inactive results; ? = inconclusive; / = no result given; [ ] = another dose, or the depositor's remark. Unless noted, the call rests on the fitted dose curve; in most records, active means well fitted curve in the direction sought with a large enough effect; inconclusive means small, poorly fitted or top-dose-only effect, or another doubt; inactive means no such curve, though single readings can be large; an effect the other way counts as inactive or inconclusive. Unless noted, on the % scale 0 is the no-effect control and ±100 the full control effect.

SMILES	HPGD block	NPSR antagonist	IMPase Li cell	12-hLO inh	IMPase inh	ALDH1A1 inh
COc1ccc(OC)c2c(C)cc(N3CCN(C(=O)c4ccc(C)cc4)CC3)nc12	/	-23%	12%	/	/	?
O=C(NC(=S)Nc1ccc(N2CCOCC2)cc1)c1cccc([N+](=O)[O-])c1	-25%	-4%	3%	1%	/	6%
CC(=O)N1CCc2cc(NS(=O)(=O)c3cccs3)ccc21	25µM*	-20%[46.1 µM]	1%[38.3 µM]	-2%	2	-5%
CCOC(=O)c1nn(-c2ccc(F)cc2)c2nc(CC(C)C)c(C#N)c(=O)n12	4%	-11%[46.1 µM]	5%	1%	5[0.0738 µM]	?
O=C1OC(c2ccccc2)=C/C1=C\N1CCOCC1	-6%	-24%[46.1 µM]	18%[38.3 µM]	?	5	11µM*
O=C(N/N=C/c1ccccn1)c1[nH]c2ccc([N+](=O)[O-])cc2c1-c1ccccc1	/	-42%	15%	/	/	4.5µM*
CCOC(=O)C1(Cc2ccc(OC)cc2)CCN(C(=O)C2CC(=O)N(C3CC3)C2)CC1 (stereo unspecified)	/	-6%	/	/	/	/
